miR-122 inh: raises miR-122 sensor activity in Huh7 cells. AID 623901. actives 0.14% (n = 340,000). Huh7 psiCHECK-miR122 Renilla luciferase sensor, 48 h. activation, % at 12.5 µM;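 active = mean activation of 30% or more, with every replicate also reaching 30%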;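 note: higher luciferase signal means stronger suppression of miR-122 activity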
Each line names hits and unclear results; the compound was inactive in the other large screens. The full list was thinned out, with hits kept by preference.

C[C@@H]1CN([C@@H](C)CO)S(=O)(=O)c2ccc(-c3cncnc3)cc2O[C@H]1CN(C)Cc1ccccc1	none
CCC(=O)N(C)C[C@H]1Oc2ncc(-c3cccc(OC)c3)cc2C(=O)N([C@@H](C)CO)C[C@H]1C	none
COc1cccc(NC(=O)N(C)C[C@@H]2Oc3ncc(C#Cc4ccccc4)cc3C(=O)N([C@H](C)CO)C[C@H]2C)c1	none
CO[C@@H]1CN(C)C(=O)c2ccc(NC(=O)c3ccccc3)cc2OC[C@H](C)N(C)C[C@@H]1C	none
C[C@@H]1CN([C@@H](C)CO)C(=O)c2cc(-c3ccccc3F)cnc2O[C@H]1CN(C)C(=O)NC1CCCCC1	none
CN1C(=O)c2cc(NC(=O)NCc3ccccc3)ccc2OC[C@@H]2O[C@@H](CC(=O)NCC3CCCCC3)CC[C@@H]21	none
COCC(=O)N(C)C[C@H]1Oc2cc(-c3cccc(F)c3)ccc2S(=O)(=O)N([C@H](C)CO)C[C@@H]1C	none
C[C@H](NC(=O)C[C@@H]1CC[C@H]2[C@H](COc3ccc(NS(=O)(=O)c4ccc(Cl)cc4)cc3C(=O)N2C)O1)c1ccccc1	miR-122 inh 37
CCC(=O)Nc1ccc2c(c1)OC[C@H](C)NC[C@@H](C)[C@H](OC)CN(C)C2=O	none
C[C@@H]1CN([C@H](C)CO)C(=O)c2cc(NC(=O)Nc3cccc4ccccc34)ccc2O[C@@H]1CN(C)C(=O)Nc1ccccc1	none
COc1cccc(-c2cnc3c(c2)C(=O)N([C@H](C)CO)C[C@H](C)[C@H](CN(C)Cc2cccc(C)c2)O3)c1	none
Cc1ccccc1-c1ccc2c(c1)O[C@H](CN(C)C(=O)Nc1ccccc1)[C@@H](C)CN([C@H](C)CO)S2(=O)=O	none
C[C@@H]1CN([C@@H](C)CO)S(=O)(=O)c2ccc(C#Cc3ccccc3)cc2O[C@H]1CN(C)C(=O)Nc1ccc2c(c1)OCO2	none
C[C@@H]1CN([C@@H](C)CO)C(=O)c2cc(NC(=O)Nc3ccc(C(F)(F)F)cc3)ccc2O[C@@H]1CN(C)CC1CCCCC1	miR-122 inh 40
C[C@@H]1CN([C@H](C)CO)C(=O)c2cc(-c3ccccc3F)cnc2O[C@H]1CN(C)Cc1ccccc1F	none
CCC(=O)Nc1ccc2c(c1)C(=O)N(C)C[C@H](OC)[C@@H](C)CN(C(C)=O)[C@@H](C)CO2	none
COc1cccc(NC(=O)N(C)C[C@H]2Oc3ncc(C#Cc4cccnc4)cc3C(=O)N([C@H](C)CO)C[C@H]2C)c1	none
CNC[C@H]1Oc2cc(C#Cc3cccc(F)c3)ccc2S(=O)(=O)N([C@@H](C)CO)C[C@H]1C	none
COc1ccc(NC(=O)Nc2cccc3c2O[C@H](CN(C)Cc2ccc4c(c2)OCO4)[C@@H](C)CN([C@@H](C)CO)C3=O)cc1	none
CCCNC(=O)N(C)C[C@H]1Oc2cc(-c3ccccc3)ccc2S(=O)(=O)N([C@@H](C)CO)C[C@@H]1C	none
CCC(=O)Nc1ccc2c(c1)OC[C@H](C)N(CCC(F)(F)F)C[C@@H](C)[C@@H](OC)CN(C)C2=O	none
C/C=C/c1ccc2c(c1)O[C@@H](CN(C)C(=O)c1cccnc1)[C@H](C)CN([C@@H](C)CO)S2(=O)=O	none
C[C@H](CO)N1C[C@H](C)[C@H](CN(C)Cc2ccc(Cl)c(Cl)c2)Oc2c(NC(=O)Nc3ccc4c(c3)OCO4)cccc2C1=O	none
Cc1ccc(S(=O)(=O)Nc2ccc3c(c2)C(=O)N([C@@H](C)CO)C[C@H](C)[C@H](CN(C)C(=O)Nc2ccc(F)cc2)OCCCC[C@@H](C)O3)cc1	none
C[C@H]1CN([C@@H](C)CO)C(=O)c2cc(C#CC3(O)CCCC3)cnc2O[C@@H]1CN(C)Cc1ccncc1	none
C[C@H](O)C#Cc1ccc2c(c1)O[C@H](CN(C)C(=O)c1ccncc1)[C@H](C)CN([C@@H](C)CO)S2(=O)=O	none
CCCC#Cc1ccc2c(c1)O[C@H](CN(C)C(=O)CC)[C@@H](C)CN([C@@H](C)CO)S2(=O)=O	none
C[C@H](CO)N1C[C@H](C)[C@@H](CN(C)C(=O)Cc2ccccc2)Oc2cc(C#Cc3ccccc3F)ccc2S1(=O)=O	none
C[C@@H]1CN([C@H](C)CO)C(=O)c2cc(-c3ccc(C#N)cc3)cnc2O[C@H]1CN(C)CC1CCOCC1	none
CCCC(=O)Nc1ccc2c(c1)C(=O)N(C)C[C@@H](OC)[C@H](C)CN[C@@H](C)CO2	none
c1ccc(CCNc2nnnn2-c2ccccc2)cc1	miR-122 inh 46
C[C@H](CO)N1C[C@H](C)[C@H](CN(C)C(=O)NC2CCCCC2)Oc2ncc(-c3ccccc3F)cc2C1=O	none
CCC(=O)N(C)C[C@H]1Oc2ncc(C#Cc3ccccc3OC)cc2C(=O)N([C@H](C)CO)C[C@H]1C	none
C[C@@H]1CN([C@H](C)CO)C(=O)c2cc(N(C)C)ccc2O[C@@H]1CN(C)Cc1ccc(C(=O)Nc2ccccc2N)cc1	none
CN1C(=O)c2cc(NC(=O)Cc3cccs3)ccc2OC[C@@H]2O[C@@H](CC(=O)NCC3CCCCC3)CC[C@@H]21	none
CCC(=O)Nc1ccc2c(c1)OC[C@@H](C)N(C(=O)CN1CCOCC1)C[C@@H](C)[C@H](OC)CN(C)C2=O	none
C[C@@H]1CN([C@H](C)CO)C(=O)c2cc(-c3cncnc3)cnc2O[C@H]1CN(C)Cc1ccncc1	none
C[C@@H]1CN([C@@H](C)CO)S(=O)(=O)c2ccc(C#Cc3ccccn3)cc2O[C@@H]1CN(C)Cc1ccc(F)cc1	none
C[C@H](CO)N1C[C@H](C)[C@@H](CN(C)Cc2ccc(C(F)(F)F)cc2)Oc2c(NC(=O)c3nc4ccccc4s3)cccc2C1=O	none
CCCNC(=O)N1[C@H](CNC(=O)c2ccc(F)cc2)[C@H](c2ccccc2)[C@@H]1CO	miR-122 inh 42
C[C@H]1CN([C@@H](C)CO)S(=O)(=O)c2ccc(C#Cc3ccccn3)cc2O[C@H]1CN(C)Cc1cccc(F)c1	none
C[C@H](CO)N1C[C@H](C)[C@H](CN(C)C(=O)NC2CCCCC2)Oc2ncc(-c3cccc(C(F)(F)F)c3)cc2C1=O	miR-122 inh 33
C[C@@H]1CN([C@H](C)CO)S(=O)(=O)c2ccc(C#CCC3CCCC3)cc2O[C@@H]1CN(C)C(=O)c1ccccn1	none
COc1ccccc1-c1ccc2c(c1)O[C@H](CN(C)C(C)=O)[C@H](C)CN([C@H](C)CO)S2(=O)=O	none
COc1ccccc1-c1ccc2c(c1)O[C@@H](CN(C)C(=O)Nc1ccccc1)[C@H](C)CN([C@H](C)CO)S2(=O)=O	none
COc1ccc(CN2CCc3c([nH]c4ccccc34)C2)c(OC)c1C	miR-122 inh 42

Compound activity: PubChem, Broad Institute
